What was measured:
Assay in all cases: yeast three-hybrid, YBZ-1, SC-Leu-His + 0.5 mM 3-AT, 4 days
Settings in all cases: tags: N-Gal4 AD-HA kept; label: inside an RPR1-promoter hybrid RNA with tandem MS2 sites; ssRNA
PUM1 PUF domain R5-ISR = PUM1 PUF domain R5-ISR (Homo sapiens, UniProt Q14671 828-1176, C1007I;R1008S;Q1011R)
Summary of the method: (§1)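 Pumilio-1 PUF domain libraries, randomized at the three base-contacting residues of each repeat, were co-expressed with matching RNA elements from a centromeric plasmid in strain YBZ-1, which carries a LexA–MS2 coat fusion and a HIS3 reporter. Transformants grew for four days on SC-Leu (input) or on SC-Leu-His + 0.5 mM 3-AT (selection), and the repeat regions were PCR-amplified and Illumina-sequenced. The interaction score is the log change in variant frequency from input to selection. That logarithm is base 2, with a pseudocount of 1 where a variant was absent.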

PUM1 PUF domain R6-FHS = target: T1, PUM1 PUF domain R6-FHS (Homo sapiens, UniProt Q14671 828-1176, N1043F;Y1044H;Q1047S)
T1 sequence: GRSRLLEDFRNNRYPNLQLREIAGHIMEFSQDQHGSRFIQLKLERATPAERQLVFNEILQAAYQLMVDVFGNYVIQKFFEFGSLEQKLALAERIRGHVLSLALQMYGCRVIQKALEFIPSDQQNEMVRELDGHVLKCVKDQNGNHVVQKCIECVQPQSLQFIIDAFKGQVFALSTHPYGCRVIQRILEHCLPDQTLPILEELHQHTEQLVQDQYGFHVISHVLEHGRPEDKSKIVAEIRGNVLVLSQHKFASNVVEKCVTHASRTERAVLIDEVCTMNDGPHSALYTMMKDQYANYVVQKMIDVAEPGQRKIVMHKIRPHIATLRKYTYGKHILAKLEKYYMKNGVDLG
Summary of the method: as §1

PUM1 PUF domain R8-IHR = PUM1 PUF domain R8-IHR (Homo sapiens, UniProt Q14671 828-1176, N1122I;Y1123H;Q1126R)
Summary of the method: as §1

PUM1 PUF domain R4-DHT = PUM1 PUF domain R4-DHT (Homo sapiens, UniProt Q14671 828-1176, N971D;Q975T)
Summary of the method: as §1

PUM1 PUF domain R5-QQC = PUM1 PUF domain R5-QQC (Homo sapiens, UniProt Q14671 828-1176, C1007Q;R1008Q;Q1011C)
Summary of the method: as §1

PUM1 PUF domain R5-QHE = PUM1 PUF domain R5-QHE (Homo sapiens, UniProt Q14671 828-1176, C1007Q;R1008H;Q1011E)
Summary of the method: as §1

PUM1 PUF domain R2-SWG = PUM1 PUF domain R2-SWG (Homo sapiens, UniProt Q14671 828-1176, N899S;Y900W;Q903G)
Summary of the method: as §1

PUM1 PUF domain R3-RSF = PUM1 PUF domain R3-RSF (Homo sapiens, UniProt Q14671 828-1176, C935R;R936S;Q939F)
Summary of the method: as §1

PUM1 PUF domain R3-IFA = PUM1 PUF domain R3-IFA (Homo sapiens, UniProt Q14671 828-1176, C935I;R936F;Q939A)
Summary of the method: as §1

PUM1 PUF domain R7-KSV = PUM1 PUF domain R7-KSV (Homo sapiens, UniProt Q14671 828-1176, S1079K;N1080S;E1083V)
Summary of the method: as §1

Sequence: GGCUAGAACUAGUGGAUCCCCCGGCGCCCGGCGGCUCGAGCCCGGGUAAGUGUCAAUAGUCUGCAUGCCGCCGGGCGCCAUGCCUGCAGGUCGACUCUAGAAAACAUG
- binding signal (PUM1 PUF domain R5-ISR): 3.12 log2 enrichment (interaction score)

Sequence: GGCUAGAACUAGUGGAUCCCCCGGCGCCCGGCGGCUCGAGCCCGGGUAAGUGUAAAUAGUCUGCAUGCCGCCGGGCGCCAUGCCUGCAGGUCGACUCUAGAAAACAUG
- binding signal (PUM1 PUF domain R5-ISR): 1.4 log2 enrichment (interaction score)
- binding signal (PUM1 PUF domain R6-FHS): 4.18 log2 enrichment (interaction score)
- binding signal (PUM1 PUF domain R8-IHR): 3.28 log2 enrichment (interaction score)

Sequence: GGCUAGAACUAGUGGAUCCCCCGGCGCCCGGCGGCUCGAGCCCGGGUAAGUGUACAUAGUCUGCAUGCCGCCGGGCGCCAUGCCUGCAGGUCGACUCUAGAAAACAUG
- binding signal (PUM1 PUF domain R4-DHT): 2.73 log2 enrichment (interaction score)

Sequence: GGCUAGAACUAGUGGAUCCCCCGGCGCCCGGCGGCUCGAGCCCGGGUAAGUGUGAAUAGUCUGCAUGCCGCCGGGCGCCAUGCCUGCAGGUCGACUCUAGAAAACAUG
- binding signal (PUM1 PUF domain R5-QQC): 4.46 log2 enrichment (interaction score)
- binding signal (PUM1 PUF domain R5-QHE): 3.04 log2 enrichment (interaction score)

Sequence: GGCUAGAACUAGUGGAUCCCCCGGCGCCCGGCGGCUCGAGCCCGGGUAAGUGUAAAAAGUCUGCAUGCCGCCGGGCGCCAUGCCUGCAGGUCGACUCUAGAAAACAUG
- binding signal (PUM1 PUF domain R2-SWG): 3.09 log2 enrichment (interaction score)

Sequence: GGCUAGAACUAGUGGAUCCCCCGGCGCCCGGCGGCUCGAGCCCGGGUAAGUGUAAAGAGUCUGCAUGCCGCCGGGCGCCAUGCCUGCAGGUCGACUCUAGAAAACAUG
- binding signal (PUM1 PUF domain R2-SWG): 1.53 log2 enrichment (interaction score)

Sequence: GGCUAGAACUAGUGGAUCCCCCGGCGCCCGGCGGCUCGAGCCCGGGUAAGUGUAAUUAGUCUGCAUGCCGCCGGGCGCCAUGCCUGCAGGUCGACUCUAGAAAACAUG
- binding signal (PUM1 PUF domain R3-RSF): 3.86 log2 enrichment (interaction score)
- binding signal (PUM1 PUF domain R3-IFA): 3.87 log2 enrichment (interaction score)

Sequence: GGCUAGAACUAGUGGAUCCCCCGGCGCCCGGCGGCUCGAGCCCGGGUAAGUUUAAAUAGUCUGCAUGCCGCCGGGCGCCAUGCCUGCAGGUCGACUCUAGAAAACAUG
- binding signal (PUM1 PUF domain R7-KSV): 3.22 log2 enrichment (interaction score)

Sequence: GGCUAGAACUAGUGGAUCCCCCGGCGCCCGGCGGCUCGAGCCCGGGUAAGUCUAAAUAGUCUGCAUGCCGCCGGGCGCCAUGCCUGCAGGUCGACUCUAGAAAACAUG
- binding signal (PUM1 PUF domain R7-KSV): 3.22 log2 enrichment (interaction score)

Sequence: GGCUAGAACUAGUGGAUCCCCCGGCGCCCGGCGGCUCGAGCCCGGGUAAGCGUAAAUAGUCUGCAUGCCGCCGGGCGCCAUGCCUGCAGGUCGACUCUAGAAAACAUG
- binding signal (PUM1 PUF domain R8-IHR): 4.48 log2 enrichment (interaction score)

Source: PMC8384837, “Expanding the binding specificity for RNA recognition by a PUF domain”
